According to PubChem BioAssay (NCATS):
Several values for one entry are separate records, joined by “and”; a condition that tells them apart may be missing. Equal entries are not always repeated. A number with no mark means an inactive call. Results filed as inconclusive are left out. A call without a number means that no potency is given here. Activity calls are given as the source filed them. Unless noted, calls come from the whole dose curve; as a rule, active = well fitted curve in the direction sought with a large enough effect; inconclusive = small, poorly fitted or top-dose-only effect, or another doubt; inactive = no such curve, though single readings can be large; an effect the other way counts as inactive or inconclusive.

Key:
[1] = molecular target: Cytochrome P450 3A4 (Homo sapiens) (UniProt P08684); experiment: qHTS Assay for Inhibitors and Substrates of Cytochrome P450 3A4 (AID 884); note: series mostly up to about 57 µM; nearly all actives have a fitted effect of over 50% in size
Sequence of Cytochrome P450 3A4 (Homo sapiens) (P08684 whole entry, looked up): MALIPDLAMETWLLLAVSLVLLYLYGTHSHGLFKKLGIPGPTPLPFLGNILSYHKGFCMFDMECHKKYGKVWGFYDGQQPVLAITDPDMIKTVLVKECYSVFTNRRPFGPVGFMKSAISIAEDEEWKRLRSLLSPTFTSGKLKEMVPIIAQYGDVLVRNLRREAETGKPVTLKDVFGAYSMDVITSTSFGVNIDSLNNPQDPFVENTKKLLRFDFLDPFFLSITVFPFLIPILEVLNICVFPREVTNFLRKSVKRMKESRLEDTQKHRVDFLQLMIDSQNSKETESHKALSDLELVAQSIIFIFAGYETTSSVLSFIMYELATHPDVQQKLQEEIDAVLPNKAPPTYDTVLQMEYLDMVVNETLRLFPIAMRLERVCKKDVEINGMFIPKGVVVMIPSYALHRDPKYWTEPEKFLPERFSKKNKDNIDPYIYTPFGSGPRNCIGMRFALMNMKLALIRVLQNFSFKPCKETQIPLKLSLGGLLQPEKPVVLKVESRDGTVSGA
How it was run: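 20 nM human CYP3A4 with 25 uM Luciferin-PPXE (at KM) in 200 mM KPO4, preincubated 10 min with compound; NADPH regeneration started a 60 min RT reaction. Luciferin detected by luminescence, normalized to 57 uM ketoconazole as full inhibition.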

[2] = MultiTox-Fluor Cytotoxicity Assay - LYMP1-001 - Live Cells (AID 947)
[3] = Cell Viability - LYMP2-004 (AID 966); note: nearly all actives have a fitted effect of over 65% in size
How it was run: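 Lymphoblastoid LYMP2-004 cells, 2500 per well, were preincubated for 5 hr and then treated with compound for 24 h at 37 C in complete medium. Viability was read as cellular ATP by CellTiter-Glo luminescence, and AC50 values were taken from Hill fits to concentration-response data.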

[4] = Cell Viability - LYMP2-009 (AID 968); note: series mostly up to about 92 µM; nearly all actives have a fitted effect of over 55% in size
[5] = Cell Viability - LYMP2-012 (AID 982);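 note: cellular ATP by luciferase luminescence where a drop means cytotoxicity; cells exposed to compound for one day before reading; nearly all actives have a fitted effect of over 55% in size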
[6] = molecular target: Estrogen receptor (Homo sapiens) (UniProt P03372); experiment: qHTS assay for small molecule antagonists of estrogen receptor alpha signaling (AID 588513; active = well fitted curve in the direction sought with a large enough effect in the signal ratio, with a control signal flat, not every such curve was filed as active; the % refers to the signal ratio)
Sequence of Estrogen receptor (Homo sapiens) (P03372 whole entry, looked up): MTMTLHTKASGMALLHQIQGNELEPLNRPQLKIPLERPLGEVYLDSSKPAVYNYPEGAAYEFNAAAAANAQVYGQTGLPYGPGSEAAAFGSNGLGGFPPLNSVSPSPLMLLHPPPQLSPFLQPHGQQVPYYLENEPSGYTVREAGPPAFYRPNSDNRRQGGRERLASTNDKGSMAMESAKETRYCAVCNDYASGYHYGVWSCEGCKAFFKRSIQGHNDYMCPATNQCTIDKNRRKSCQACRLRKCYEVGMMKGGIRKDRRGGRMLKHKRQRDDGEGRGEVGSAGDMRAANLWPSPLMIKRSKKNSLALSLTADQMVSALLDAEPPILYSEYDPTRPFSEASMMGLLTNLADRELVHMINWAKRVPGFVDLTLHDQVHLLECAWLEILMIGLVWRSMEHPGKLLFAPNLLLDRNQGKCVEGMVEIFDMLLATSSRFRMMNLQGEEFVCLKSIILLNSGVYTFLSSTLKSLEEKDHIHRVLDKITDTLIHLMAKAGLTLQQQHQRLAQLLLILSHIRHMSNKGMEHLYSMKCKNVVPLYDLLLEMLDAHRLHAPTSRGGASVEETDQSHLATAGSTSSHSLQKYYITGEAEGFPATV
How it was run: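 Fluorescence from CCF4 substrate after 2 h at room temperature gave reporter activity; cells had been exposed to compound and 0.5nM 17-beta-estradiol for 18 h at 37 C. Hill-equation fitting yielded IC50 and maximal response.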

[7] = molecular target: Estrogen receptor (Homo sapiens) (UniProt P03372); experiment: qHTS assay for small molecule agonists of estrogen receptor alpha signaling (AID 588514; calls by dose curve; note: nearly all actives have a fitted effect of over 70% in size; note: potency is the fitted concentration of half-maximal effect)
How it was run: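 ER-alpha-UAS-bla GripTite HEK293 cells, 5000/well in 2% charcoal/dextran-stripped FBS medium, treated with compound titrations 18 h at 37 C. CCF4 beta-lactamase read by fluorescence after 2 h RT; normalised to 20 nM 17-beta-estradiol (100%) and DMSO (0%), Hill fit for EC50 and efficacy.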

[8] = molecular target: Bile acid receptor (Homo sapiens) (UniProt Q96RI1); experiment: qHTS assay for small molecule agonists of farnesoid X receptor signaling (AID 588527; calls by dose curve; note: series mostly up to about 77 µM); conditions: HEK293T FXR-UAS-bla, beta-lactamase ratio, 16 h; active compounds read high
Sequence of Bile acid receptor (Homo sapiens) (Q96RI1 whole entry, looked up): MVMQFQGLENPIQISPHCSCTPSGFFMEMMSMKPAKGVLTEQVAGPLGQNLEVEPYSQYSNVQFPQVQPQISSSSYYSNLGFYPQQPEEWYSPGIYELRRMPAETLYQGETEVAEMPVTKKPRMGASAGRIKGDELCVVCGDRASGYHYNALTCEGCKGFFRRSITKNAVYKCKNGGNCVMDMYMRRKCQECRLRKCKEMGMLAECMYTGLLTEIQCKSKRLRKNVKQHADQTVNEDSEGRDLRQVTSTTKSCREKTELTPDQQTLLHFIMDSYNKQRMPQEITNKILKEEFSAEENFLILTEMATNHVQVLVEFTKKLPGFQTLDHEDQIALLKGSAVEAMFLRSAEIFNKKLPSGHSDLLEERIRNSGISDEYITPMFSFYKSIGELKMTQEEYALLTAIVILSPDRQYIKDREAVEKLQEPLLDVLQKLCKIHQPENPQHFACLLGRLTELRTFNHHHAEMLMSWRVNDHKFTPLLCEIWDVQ
How it was run: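 FXR-UAS-bla HEK293T cells (10% dialyzed FBS) preincubated 5-7 h at 37 C, then compounds at up to 92 uM for 16 h at 37 C. CCF4 beta-lactamase read-out after 2 h RT. Normalized to chenodeoxycholic acid (100 uM) and DMSO; Hill fit gave EC50 and efficacy.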

[9] = molecular target: Glucocorticoid receptor (Homo sapiens) (UniProt P04150); experiment: qHTS assay for small molecule agonists of glucocorticoid receptor signaling (AID 588532; active = well fitted curve in the direction sought with a large enough effect in the signal ratio, with a control signal flat; the % refers to the signal ratio); conditions: HeLa MMTV-bla, beta-lactamase ratio, agonist, 18 h; active compounds read high; percent of dexamethasone control, DMSO zero
Sequence of Glucocorticoid receptor (Homo sapiens) (P04150 whole entry, looked up): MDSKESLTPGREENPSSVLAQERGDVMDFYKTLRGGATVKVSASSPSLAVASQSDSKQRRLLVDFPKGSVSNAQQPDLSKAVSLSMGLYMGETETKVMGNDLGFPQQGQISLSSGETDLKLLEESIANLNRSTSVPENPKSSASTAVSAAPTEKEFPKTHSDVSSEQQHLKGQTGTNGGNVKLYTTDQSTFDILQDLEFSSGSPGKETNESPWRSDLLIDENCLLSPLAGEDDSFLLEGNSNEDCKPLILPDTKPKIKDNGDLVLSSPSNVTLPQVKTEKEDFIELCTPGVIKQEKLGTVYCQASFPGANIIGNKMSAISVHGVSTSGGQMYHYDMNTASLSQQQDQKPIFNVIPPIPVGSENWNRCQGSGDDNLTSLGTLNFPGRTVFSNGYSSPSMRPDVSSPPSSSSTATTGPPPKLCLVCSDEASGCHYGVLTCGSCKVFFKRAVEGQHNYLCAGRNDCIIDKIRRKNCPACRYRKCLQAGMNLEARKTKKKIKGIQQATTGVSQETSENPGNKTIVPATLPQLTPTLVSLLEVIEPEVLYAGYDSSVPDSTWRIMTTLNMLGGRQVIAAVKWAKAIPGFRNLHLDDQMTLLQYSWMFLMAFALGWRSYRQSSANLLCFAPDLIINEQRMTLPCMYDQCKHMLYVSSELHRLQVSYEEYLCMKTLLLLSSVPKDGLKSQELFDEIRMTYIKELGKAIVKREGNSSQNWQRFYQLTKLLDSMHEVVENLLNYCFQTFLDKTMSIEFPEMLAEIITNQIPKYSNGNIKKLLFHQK
How it was run: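 HeLa GRE-bla reporter cells; 18 h compound exposure at 37 C; 2 h CCF4 loading at room temperature; fluorescence at 460 and 530 nm; EC50 by Hill equation.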

[10] = molecular target: Glucocorticoid receptor (Homo sapiens) (UniProt P04150); experiment: qHTS assay for small molecule antagonists of glucocorticoid receptor signaling (AID 588533; active = well fitted inhibition curve with a large enough effect in the signal ratio, with a control signal flat, not every such curve was filed as active; the % refers to the signal ratio)
How it was run: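 Antagonist-mode qHTS: compound titrations added to GRE-bla HeLa cells, then dexamethasone 2 nM final; 18 h, 37 C. CCF4 FRET fluorescence normalized to dexamethasone and DMSO; IC50 from Hill fit.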

[11] = molecular target: Peroxisome proliferator-activated receptor gamma (Homo sapiens) (UniProt P37231); experiment: qHTS assay for small molecule agonists of peroxisome proliferator-activated receptor gamma signaling (AID 588536; active = well fitted curve in the direction sought with a large enough effect in the signal ratio, with a control signal flat, not every such curve was filed as active; the % refers to the signal ratio)
Sequence of Peroxisome proliferator-activated receptor gamma (Homo sapiens) (P37231 whole entry, looked up): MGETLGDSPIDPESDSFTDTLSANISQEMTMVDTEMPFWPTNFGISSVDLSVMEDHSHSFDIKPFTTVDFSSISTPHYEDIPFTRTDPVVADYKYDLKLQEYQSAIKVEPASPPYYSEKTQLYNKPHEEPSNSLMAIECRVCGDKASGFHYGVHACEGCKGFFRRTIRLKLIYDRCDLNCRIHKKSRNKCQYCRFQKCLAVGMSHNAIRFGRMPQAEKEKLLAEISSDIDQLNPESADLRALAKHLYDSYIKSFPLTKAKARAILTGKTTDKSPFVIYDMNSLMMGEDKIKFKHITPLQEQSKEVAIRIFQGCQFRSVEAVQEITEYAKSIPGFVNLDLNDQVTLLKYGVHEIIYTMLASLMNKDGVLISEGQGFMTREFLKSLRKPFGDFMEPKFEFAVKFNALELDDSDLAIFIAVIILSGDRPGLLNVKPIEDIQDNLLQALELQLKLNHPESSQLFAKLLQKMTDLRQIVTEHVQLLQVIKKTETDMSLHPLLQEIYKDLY
How it was run: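 GeneBLAzer PPAR-gamma-UAS-bla HEK293 cells in 1% charcoal/dextran-treated FBS medium were treated 16 h at 37 C with compounds. Beta-lactamase activity was read by CCF4 ratio (460/530 nm). Response was normalized to 2 uM rosiglitazone (100%) and DMSO, then Hill-fitted for EC50 and efficacy.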

[12] = molecular target: Vitamin D3 receptor (Homo sapiens) (UniProt P11473); experiment: qHTS assay for small molecule antagonists of vitamin D receptor signaling (AID 588541; calls by dose curve;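 note: receptor activated by calcitriol during compound treatment; series mostly up to about 77 µM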)
Sequence of Vitamin D3 receptor (Homo sapiens) (P11473 whole entry, looked up): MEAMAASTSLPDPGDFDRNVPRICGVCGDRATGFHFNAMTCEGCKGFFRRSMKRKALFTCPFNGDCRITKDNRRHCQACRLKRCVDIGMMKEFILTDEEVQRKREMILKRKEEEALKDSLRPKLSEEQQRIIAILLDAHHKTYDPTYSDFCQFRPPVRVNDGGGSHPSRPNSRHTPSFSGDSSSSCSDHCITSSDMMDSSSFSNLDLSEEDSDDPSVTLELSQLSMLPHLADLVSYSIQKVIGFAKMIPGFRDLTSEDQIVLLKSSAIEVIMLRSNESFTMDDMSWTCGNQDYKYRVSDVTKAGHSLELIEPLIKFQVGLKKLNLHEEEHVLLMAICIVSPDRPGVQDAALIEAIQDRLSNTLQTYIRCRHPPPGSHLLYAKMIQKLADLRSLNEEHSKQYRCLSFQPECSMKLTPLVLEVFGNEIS
How it was run: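 VDR-UAS-bla HEK293T cells in 2% charcoal-stripped FBS were stimulated with 1-alpha,25-dihydroxyvitamin D3 (3 nM final) plus compound for 16 h at 37 C. The beta-lactamase CCF4 readout was normalized to 50 nM agonist and DMSO, and Hill fits gave IC50.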

[13] = molecular target: Vitamin D3 receptor (Homo sapiens) (UniProt P11473); experiment: qHTS assay for small molecule agonists of vitamin D receptor signaling (AID 588543; calls by dose curve)
How it was run: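 Reporter cells (HEK293T, VDR-UAS-bla) were seeded in medium with 2% charcoal-stripped serum and incubated 5 h, then compounds in concentration series were added for 16 h at 37 °C. Stimulation was scaled between DMSO basal and 50 nM 1α,25-dihydroxyvitamin D3.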

[14] = qHTS assay for small molecule agonists of the antioxidant response element (ARE) signaling pathway (AID 651741; active = well fitted activation curve with a large enough effect in the signal ratio; the % refers to the signal ratio)
How it was run: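 CellSensor ARE-bla HepG2 cells (2,000/well) carrying ARE-driven beta-lactamase, exposed 16 h at 37 C. LiveBLAzer B/G FRET substrate added for 2 h at room temperature; fluorescence intensity read.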

[15] = qHTS assay for small molecule activators of the p53 signaling pathway (AID 651743; active = well fitted activation curve with a large enough effect in the signal ratio, not every such curve was filed as active; the % refers to the signal ratio; note: series mostly up to about 92 µM); conditions: HCT-116 p53RE-bla, beta-lactamase FRET ratio, 16 h; activation: active compounds read high
How it was run: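 p53RE-bla HCT-116 cells carrying a beta-lactamase reporter under p53 response elements were exposed to compounds for 16 hours at 37 C. Reporter activity read as fluorescence after 2 hours at room temperature with LiveBLAzer B/G FRET substrate.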

[16] = molecular target: Nuclear receptor ROR-gamma (Homo sapiens) (UniProt P51449); experiment: qHTS assay for small molecule antagonists of the retinoid-related orphan receptor gamma (ROR-gamma) signaling pathway (AID 651802); note: nearly all actives have a fitted effect of over 60% in size; note: potency is the fitted concentration of half-maximal effect
Sequence of Nuclear receptor ROR-gamma (Homo sapiens) (P51449 whole entry, looked up): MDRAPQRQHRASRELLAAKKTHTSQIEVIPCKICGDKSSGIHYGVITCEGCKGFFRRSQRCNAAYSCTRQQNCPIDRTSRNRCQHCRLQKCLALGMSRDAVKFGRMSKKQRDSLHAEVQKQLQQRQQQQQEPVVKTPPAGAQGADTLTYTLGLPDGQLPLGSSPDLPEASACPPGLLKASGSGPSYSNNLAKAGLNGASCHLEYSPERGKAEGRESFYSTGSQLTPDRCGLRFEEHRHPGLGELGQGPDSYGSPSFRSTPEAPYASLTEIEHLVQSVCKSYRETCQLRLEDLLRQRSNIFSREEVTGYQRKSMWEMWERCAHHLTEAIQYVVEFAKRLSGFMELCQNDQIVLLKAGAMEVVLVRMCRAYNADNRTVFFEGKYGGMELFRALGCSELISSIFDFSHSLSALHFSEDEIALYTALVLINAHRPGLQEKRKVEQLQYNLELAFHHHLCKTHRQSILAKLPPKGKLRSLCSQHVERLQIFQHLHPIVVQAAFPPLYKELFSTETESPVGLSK
How it was run: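 CHO cells with TET-inducible ROR-gamma and RORE-luciferase reporter, dosed then doxycycline-induced. After 16 h at 37C, One-Glo luminescence read; decreased signal indicates antagonism.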

[17] = qHTS assay for small molecule antagonists of the retinoid-related orphan receptor gamma (ROR-gamma) signaling pathway - cell viability counter screen (AID 720652; active = well fitted curve in the direction sought with a large enough effect in the repeat runs; an effect the other way counts as inactive or inconclusive;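 note: series mostly up to about 92 µM; compound exposure lasted 16 hr before ATP read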)
How it was run: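 CHO cells carrying TET-inducible ROR and RORE-luciferase reporter, plated 5 hr, then dosed with compound plus doxycycline. After 16 hr at 37 C, viability read as intracellular ATP by CellTiter-Glo luminescence.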

[18] = molecular target: Nuclear receptor subfamily 1 group I member 2 (Rattus norvegicus) (UniProt Q9R1A7); experiment: qHTS assay for small molecule activators of the rat pregnane X receptor (rPXR) signaling pathway (AID 651751; call rule not given here); conditions: rPXR reporter cells, luciferase (One-Glo), 24 h
Sequence of Nuclear receptor subfamily 1 group I member 2 (Rattus norvegicus) (Q9R1A7 whole entry, looked up): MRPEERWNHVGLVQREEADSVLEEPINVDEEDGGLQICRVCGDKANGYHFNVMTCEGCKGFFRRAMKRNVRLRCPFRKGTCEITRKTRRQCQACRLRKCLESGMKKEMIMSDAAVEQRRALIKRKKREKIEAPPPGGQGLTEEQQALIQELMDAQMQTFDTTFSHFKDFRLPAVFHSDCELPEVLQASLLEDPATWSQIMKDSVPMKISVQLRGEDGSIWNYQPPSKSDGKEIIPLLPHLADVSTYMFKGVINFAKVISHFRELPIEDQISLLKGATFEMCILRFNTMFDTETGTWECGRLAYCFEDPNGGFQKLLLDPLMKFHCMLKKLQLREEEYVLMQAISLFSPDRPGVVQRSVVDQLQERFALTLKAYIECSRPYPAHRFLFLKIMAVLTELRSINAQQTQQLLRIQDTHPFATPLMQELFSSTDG

[19] = qHTS assay for small molecule activators of the human pregnane X receptor (PXR) signaling pathway (AID 720659; call rule not given here)
[20] = qHTS assay for small molecule activators of the nuclear factor-kappa B (NF-kB) signaling pathway (AID 651749; active = well fitted activation curve with a large enough effect in the signal ratio; the % refers to the signal ratio; note: series mostly up to about 77 µM); conditions: NF-kB-bla ME-180 cells, beta-lactamase FRET ratio, 16 h; activation: active compounds read high
How it was run: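 NF-kB-bla ME-180 cells carrying a beta-lactamase reporter under an NF-kB response element, 2,000 cells/well, exposed to compound for 16 hr at 37C; FRET-based beta-lactamase fluorescence read-out of pathway activation.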

Row | SMILES | Potency [1] | Potency [2] | Potency [3] | Potency [4] | Potency [5] | Potency [6] | Potency [7] | activation [8] | activation [9] | Potency [10] | outcome [11] | outcome [12] | outcome [13] | Potency [14] | activation [15] | Potency [16] | Potency [17] | max response [18] | outcome [19] | activation [20]
1 | Clc1ccc2ccccc2c1 | inactive | inactive | inactive | inactive | inactive | inactive | inactive | -2.62% | -0.849% | inactive | inactive | inactive | inactive | inactive | 1.92% | inactive | inactive | 7.07% | inactive | 
2 | O=C(Cl)/C=C/C(=O)Cl |  | inactive | inactive | inactive | inactive | inactive | inactive | 1.15% | 18.2% | inactive | inactive | inactive | inactive | inactive | -2.72% | inactive | inactive | 0.356% | inactive | 2.63%
3 | C=CC(=C)C | inactive | inactive | inactive | inactive | inactive | inactive | inactive | -1.71% | -4.98% | inactive | inactive | inactive | inactive |  | -2.92% | inactive | inactive | 11% | inactive | 
4 | O=C(Cl)C(Cl)(Cl)Cl | inactive | inactive | inactive | inactive | inactive | inactive | inactive | -1.96% | -1.29% | inactive | inactive | inactive | inactive | inactive | -0.85% | inactive | inactive | -0.469% | inactive | -1.07%
5 | Cc1ccc([N+](=O)[O-])cc1C | inactive | inactive | inactive | inactive | inactive | inactive | inactive | -0.387% and 0.526% |  |  | inactive | inactive | inactive | inactive |  | inactive | inactive | 1.14% and -0.13% | inactive | 0.21% and 0.188%
6 | CC(C)(OO)c1ccccc1 | inactive |  |  |  |  | inactive |  | -0.414% and -0.341% | 1.9% and -7.5% | inactive | inactive | inactive | inactive | inactive | 0.437% and -4.93% | 42.2 µM (active) |  | 7.13% and -0.342% | inactive | -2.1% and -0.395%
7 | CC(Cl)Cl | inactive | inactive | inactive | inactive | inactive | inactive | inactive | -0.0258% | -9.28% | inactive | inactive | inactive | inactive | inactive | -4.47% | inactive | inactive | -1.43% | inactive | 3.47%
8 | C=CC(N)=O |  | inactive | inactive | inactive | inactive | inactive |  |  | -1.03% and 0.342% | inactive |  | inactive | inactive | inactive | -1.86% and -1.05% and 3.38% | inactive | inactive | 2.43% and 2.67% and -1.89% | inactive | -0.549% and 0.0148% and 0.73%
9 | CCSC(=O)Cl | inactive | inactive | inactive | inactive | inactive | inactive | inactive | -1.31% | 17.3% | inactive | inactive | inactive | inactive | inactive | -1.99% | inactive | inactive | 4.31% | inactive | -1.04%
10 | ClC(Cl)=C(Cl)C(Cl)=C(Cl)Cl | inactive | inactive | inactive |  |  | inactive | inactive |  | -16.2% | inactive | inactive |  |  | inactive |  | inactive | inactive | 2.24% and -2.02% | inactive | 
11 | BrCCBr | inactive |  | inactive | inactive | inactive | inactive | inactive |  | 2.21% and 1.87% | inactive | inactive | inactive | inactive | inactive | -3.11% and 0.969% | inactive | inactive | 2.8% and -1.13% | inactive | -0.199% and 0.87%
12 | CC(C)(c1ccccc1)c1ccc(O)cc1 |  | inactive | inactive | inactive | inactive | inactive | 1.78 µM (active) and 3.16 µM (active) | 1.02% and 4.37% | 2.95% and 9.77% | inactive | inactive | inactive | inactive |  | -4.52% and -0.799% | inactive | inactive | 0.482% and 0.567% |  | -0.397% and -3.49%
